Results filed as inconclusive are left out. Active and inactive are the calls of the source. Unless noted, calls follow the shape of the dose curve; as a rule, active = well fitted curve in the direction sought with a large enough effect in the repeat runs; inconclusive = weak or mixed curves; inactive = no such curve, though single readings can be large; an effect the other way counts as inactive or inconclusive.
What was measured:
[1] = A CellTox Green Cytotoxicity Assay to monitor cytotoxicity in HEK293 cells - 32 hour (AID 1224881); also: nearly all actives have a fitted effect of over 40% in size
Outline: (§1)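 Cytotoxicity was tracked continuously in HEK293 cells by a DNA-binding dye excluded from viable cells. Compounds were transferred in DMSO 5 h after seeding; fluorescence was recorded at intervals up to 40 h.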

[2] = A CellTox Green Cytotoxicity Assay to monitor cytotoxicity in HepG2 cells - 32 hour (AID 1224883); also: nearly all actives have a fitted effect of over 50% in size
Outline: (§2)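 Real-time, homogeneous cytotoxicity readout: dead-cell DNA staining by CellTox Green in HepG2 monolayers, fluorescence measured at timed intervals up to 40 h of continuous compound exposure.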

[3] = A CellTox Green Cytotoxicity Assay to monitor cytotoxicity in HEK293 cells - 8 hour (AID 1224884); also: nearly all actives have a fitted effect of over 35% in size
Outline: as §1

[4] = qHTS RealTime-Glo MT Cell Viability Assay in HepG2 cells - 16 hour (AID 1224885); also: nearly all actives have a fitted effect of over 50% in size
Outline: (§3)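 HepG2 cells (600/well) were dispensed with RealTime-Glo reagents, incubated 5 h at 37 °C, then treated with compounds in DMSO for up to 40 h. Nonlytic NanoLuc luminescence reflecting viable cells was read at each stated time point.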

[5] = qHTS RealTime-Glo MT Cell Viability Assay in HEK293 cells - 24 hour (AID 1224886); also: nearly all actives have a fitted effect of over 50% in size; also: potency is read from the fitted curve at half-maximal effect; as to activity change, negative = cytotoxicity: top concentration of the series differs between compounds
Outline: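 HEK293 cells seeded with NanoLuc/prosubstrate reagent, rested 5 h at 37 C, then dosed and kept at 37 C up to 40 h. Nonlytic real-time luminescence from viable cells read at 0, 8, 16, 24, 32 and 40 h.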

[6] = qHTS RealTime-Glo MT Cell Viability Assay in HEK293 cells - 8 hour (AID 1224887); also: nearly all actives have a fitted effect of over 50% in size; also: potency is read from the fitted curve at half-maximal effect; as to activity change, negative = cytotoxicity: top concentration of the series differs between compounds
Outline: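 Nonlytic bioluminescent viability monitoring. HEK293 at 600 cells/well with reagent; 5 h settle; compound transfer by pintool; plates held at 37 C and read at set time points.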

[7] = A CellTox Green Cytotoxicity Assay to monitor cytotoxicity in HEK293 cells - 16 hour (AID 1224888); also: nearly all actives have a fitted effect of over 35% in size; also: potency is read from the fitted curve at half-maximal effect
Outline: as §1

[8] = qHTS RealTime-Glo MT Cell Viability Assay in HepG2 cells - 0 hour (AID 1224889); also: nearly all actives have a fitted effect of over 50% in size
Outline: as §3

[9] = A CellTox Green Cytotoxicity Assay to monitor cytotoxicity in HepG2 cells - 8 hour (AID 1224890); also: nearly all actives have a fitted effect of over 45% in size
Outline: as §2

[10] = qHTS assay to identify small molecule antagonists of the androgen receptor (AR) signaling pathway using the MDA cell line in the presence of 0.5 nM R1881 - cell viability counter screen (AID 1259242); also: nearly all actives have a fitted effect of over 45% in size
Outline: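 Cytotoxicity toward MDA-kb2 cells is measured by CellTiter-Fluor live-cell protease fluorescence after 16 hr compound exposure at 37C in the presence of 0.5 nM R1881 stimulator.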

[11] = molecular target: Estrogen receptor (Homo sapiens) (UniProt P03372); test: qHTS assay to identify small molecule antagonists of the estrogen receptor alpha (ER-alpha) signaling pathway using the BG1 cell line in the presence of 0.1 nM 17-beta-estradiol (AID 1259244); also: nearly all actives have a fitted effect of over 50% in size
Outline: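 After 5 days in hormone-depleted medium (charcoal-stripped serum, no phenol red), VM7Luc4E2 cells were seeded, incubated 24 h, then co-treated with compound and 0.1 nM (final) estradiol for 22 h before luminescence detection.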

[12] = qHTS assay to identify small molecule HDAC inhibitors (AID 1259364); also: top concentration of the series differs between compounds; nearly all actives have a fitted effect of over 45% in size
Outline: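 Homogeneous cell-based luminescent assay of endogenous class I/II HDAC activity; HCT-116 cells, 2 h compound exposure, 30 min HDAC-Glo development at RT.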

[13] = qHTS assay to identify small molecule HDAC inhibitors - cell viability counter screen (AID 1259365)
Outline: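 CellTiter-Glo luminescence (30 min, room temperature) reported viability after a 2 h compound exposure at 37 C. Cells: wild-type HCT-116, 1,500 per well, seeded the night before.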

[14] = qHTS assay to identify small molecule antagonists of the sonic hedgehog signaling (Shh) pathway - cell viability counter screen (AID 1259367); also: nearly all actives have a fitted effect of over 55% in size; also: potency is read from the fitted curve at half-maximal effect
Outline: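 After a 4 hr settling period, 3T3 Gli1-Luc cells were treated with DMSO-dissolved chemicals and conditioned medium, kept 24 hr at 37C in 5% CO2, and assayed for viability by CellTiter-Fluor fluorescence following 1 hr reagent incubation.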

[15] = qHTS assay to identify small molecule agonists of the sonic hedgehog signaling (Shh) pathway (AID 1259368; calls by dose curve;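 also: NIH/3T3-derived 3T3Gli1-Luc cells carrying a stable Gli1-driven firefly luciferase reporter; series mostly up to about 92 µM; nearly all actives have a fitted effect of over 15% in size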)
Outline: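 Steps: seed 3T3 Gli1-Luc cells, incubate 4 hr at 37 C, pin-transfer compounds in DMSO alongside a positive control, incubate 24 hr, add luciferase detection reagent, wait 30 min at room temperature, read luminescence.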

[16] = qHTS assay to identify small molecule agonists of the sonic hedgehog signaling (Shh) pathway - cell viability counter screen (AID 1259366); also: nearly all actives have a fitted effect of over 50% in size; also: potency is read from the fitted curve at half-maximal effect
Outline: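 Cytotoxicity counter screen: CellTiter-Fluor reagent added after 23 h compound exposure, then 1 h at 37C and fluorescence read. Cells were 3T3 Gli1-Luc, seeded 2,000 per well and dosed 4 h post-plating.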

[17] = molecular target: Androgen receptor (Homo sapiens) (UniProt P10275); test: qHTS assay to identify small molecule antagonists of the androgen receptor (AR) signaling pathway using the MDA cell line in the presence of 0.5 nM R1881 (AID 1259243); also: nearly all actives have a fitted effect of over 50% in size; also: potency is read from the fitted curve at half-maximal effect
Outline: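 Steps: seed MDA-kb2 cells, incubate 5 hr at 37C; pin-transfer compounds in DMSO; add R1881 to 0.5 nM final; incubate 16 hr; add ONE-Glo, wait 30 min at room temperature; read luminescence.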

[18] = qHTS assay to identify small molecule antagonists of the estrogen receptor alpha (ER-alpha) signaling pathway using the BG1 cell line in the presence of 0.1 nM 17-beta-estradiol - cell viability counter screen (AID 1259241); also: nearly all actives have a fitted effect of over 40% in size
Outline: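 Cytotoxicity counter-screen: live-cell protease activity measured by fluorescence (30 min reagent step) in the same wells. Cells were VM7Luc4E2 with endogenous ER-alpha and ERE-driven luciferase, treated 22 hr at 37C alongside 0.1 nM 17beta-estradiol final.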

[19] = qHTS assay to identify small molecule phospholipidosis (PLD) inducers (AID 1259344; active = well fitted curve in the direction sought with a large enough effect; an effect the other way counts as inactive or inconclusive)
Outline: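 HepG2 cells grown on collagen I take up LipidTOX Red while exposed to compound for 24 h; after fixation they are imaged at 20x and pit metrics are extracted.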

[20] = A CellTox Green Cytotoxicity Assay to monitor cytotoxicity in HepG2 cells - 0 hour (AID 1224882); also: nearly all actives have a fitted effect of over 35% in size
Outline: as §2
% is scaled to controls: 0 for no effect and ±100 for the full control effect.

Chain of Estrogen receptor (Homo sapiens) (P03372 whole entry, looked up): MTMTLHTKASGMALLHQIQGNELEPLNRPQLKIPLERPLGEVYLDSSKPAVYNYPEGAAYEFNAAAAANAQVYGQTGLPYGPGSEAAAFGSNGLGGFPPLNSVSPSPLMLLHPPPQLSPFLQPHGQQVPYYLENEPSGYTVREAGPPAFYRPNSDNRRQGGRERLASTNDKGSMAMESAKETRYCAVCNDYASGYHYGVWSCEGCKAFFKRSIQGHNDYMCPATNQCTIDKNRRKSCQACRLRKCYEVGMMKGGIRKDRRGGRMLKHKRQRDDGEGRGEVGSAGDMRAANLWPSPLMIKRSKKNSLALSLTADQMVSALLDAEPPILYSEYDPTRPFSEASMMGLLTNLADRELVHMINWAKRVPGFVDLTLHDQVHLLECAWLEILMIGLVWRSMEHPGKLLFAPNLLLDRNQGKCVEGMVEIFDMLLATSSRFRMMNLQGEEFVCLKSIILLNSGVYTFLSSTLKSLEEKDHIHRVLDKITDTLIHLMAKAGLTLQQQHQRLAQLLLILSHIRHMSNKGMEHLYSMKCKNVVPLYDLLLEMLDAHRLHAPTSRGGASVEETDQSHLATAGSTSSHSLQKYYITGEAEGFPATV
Chain of Androgen receptor (Homo sapiens) (P10275 whole entry, looked up): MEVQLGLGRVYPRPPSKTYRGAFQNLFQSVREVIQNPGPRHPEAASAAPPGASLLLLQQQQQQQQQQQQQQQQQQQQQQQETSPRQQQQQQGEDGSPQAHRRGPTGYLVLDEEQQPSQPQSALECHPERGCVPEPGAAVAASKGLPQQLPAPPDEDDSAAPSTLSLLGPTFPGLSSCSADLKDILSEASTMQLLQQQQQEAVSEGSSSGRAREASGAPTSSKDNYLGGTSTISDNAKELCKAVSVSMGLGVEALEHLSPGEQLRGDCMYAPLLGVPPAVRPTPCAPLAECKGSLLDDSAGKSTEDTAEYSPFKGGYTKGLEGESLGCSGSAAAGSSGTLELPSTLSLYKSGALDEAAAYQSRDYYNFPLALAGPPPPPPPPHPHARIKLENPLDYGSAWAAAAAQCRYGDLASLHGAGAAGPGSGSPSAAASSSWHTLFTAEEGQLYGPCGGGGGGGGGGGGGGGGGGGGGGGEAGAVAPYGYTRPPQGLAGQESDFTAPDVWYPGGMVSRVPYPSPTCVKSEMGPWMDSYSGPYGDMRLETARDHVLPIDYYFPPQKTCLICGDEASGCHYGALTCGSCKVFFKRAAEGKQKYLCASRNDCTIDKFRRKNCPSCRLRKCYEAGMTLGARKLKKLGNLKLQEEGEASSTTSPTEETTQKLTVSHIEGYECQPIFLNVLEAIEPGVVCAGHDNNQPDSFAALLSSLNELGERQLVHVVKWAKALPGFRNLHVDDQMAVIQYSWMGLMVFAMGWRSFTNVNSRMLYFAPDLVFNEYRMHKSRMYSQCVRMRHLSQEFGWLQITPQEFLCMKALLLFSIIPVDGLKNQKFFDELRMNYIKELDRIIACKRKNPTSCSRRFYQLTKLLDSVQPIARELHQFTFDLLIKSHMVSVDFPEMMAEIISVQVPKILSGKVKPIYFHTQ

O=C1CCCCC1C1CCCCC1 (configuration not stated)
inactive: Potency [1] | Potency [2] | Potency [3] | outcome [4] | Potency [5] | Potency [6] | Potency [7] | Potency [8] | Potency [9] | outcome [10] | Potency [11] | Potency [12] | outcome [13] | Potency [14] | Potency [15]

Oc1ccccc1F
inactive: Potency [1] | Potency [2] | Potency [3] | outcome [4] | Potency [5] | Potency [6] | Potency [7] | Potency [8] | Potency [9] | outcome [10] | Potency [11] | Potency [12] | outcome [13] | Potency [16] | Potency [14] | Potency [15]

CCc1cc2cc(OC)c(OC)cc2c(Cc2ccccc2)n1
inactive: Potency [1] | Potency [3] | outcome [4] | Potency [7] | Potency [8] | outcome [10] | Potency [12] | outcome [13] | Potency [16] | Potency [14] | Potency [15]
active: Potency [5] 16.9 µM | Potency [6] 16.9 µM | Potency [17] 4.22 µM

OCCN(CCO)c1ccccc1
inactive: Potency [1] | Potency [2] | Potency [3] | outcome [4] | Potency [6] | Potency [7] | Potency [8] | Potency [9] | Potency [18] | outcome [10] | Potency [17] | Potency [11] | Potency [12] | outcome [13] | Potency [16] | Potency [14] | Potency [15]

CC[C@H]1CC[C@H](NCc2cc3c(cc2OC)[C@H]2C[C@H]2C(=O)N3C)[C@H](c2ccccc2)N1
active: Potency [5] 21.9 µM | Potency [14] 8.63 µM
inactive: Potency [1] | Potency [3] | outcome [4] | Potency [7] | Potency [8] | Potency [9] | outcome [10] | Potency [12] | outcome [13] | Potency [15]

NCCC(O)(P(=O)(O)O)P(=O)(O)O
inactive: Potency [1] | Potency [2] | Potency [3] | outcome [4] | Potency [5] | Potency [6] | Potency [7] | Potency [8] | Potency [9] | outcome [10] | outcome [19] | Potency [12] | outcome [13] | Potency [16] | Potency [14] | Potency [15]

NNS(=O)(=O)c1ccc(Oc2ccc(S(=O)(=O)NN)cc2)cc1
inactive: Potency [1] | Potency [2] | Potency [3] | outcome [4] | Potency [6] | Potency [7] | Potency [8] | Potency [9] | Potency [18] | outcome [10] | Potency [11] | Potency [12] | outcome [13] | Potency [16] | Potency [14] | Potency [15]

CN1CCN(c2c(F)cc3c(=O)c(C(=O)O)cn(CCF)c3c2F)CC1
inactive: Potency [20] | Potency [2] | outcome [4] | Potency [5] | Potency [6] | Potency [8] | Potency [9] | Potency [18] | outcome [10] | Potency [11] | outcome [19] | Potency [12] | outcome [13] | Potency [14] | Potency [15]
active: Potency [7] 5.35 µM

CN(C)C(=O)NC1(c2ccccc2)CCN(CCC[C@]2(c3ccc(Cl)c(Cl)c3)CCCN(C(=O)c3ccccc3)C2)CC1
active: Potency [16] 13 µM
inactive: cytotoxicity increase [1] 19.1% [at 15.8 µM] | cytotoxicity increase [3] -1.4% [at 15.8 µM] | activity change, negative = cytotoxic [4] -10.4% [at 15.8 µM] | activity change, negative = cytotoxicity [6] -28.2% [at 15.8 µM] | activity change [7] -0.407% [at 15.8 µM, stronger effect = higher value] | activity change, negative = cytotoxicity [8] -2.18% [at 15.8 µM] | cytotoxicity increase [9] 9.35% [at 15.8 µM] | activity change, negative = cytotoxicity [18] 3.34% [at 19 µM] | viability change, negative = cytotoxic [10] -6.41% [at 19 µM] | activity change, negative = inhibition [11] 3.38% [at 19 µM] | activity change, negative = inhibition [12] -4.11% [at 19 µM] | activity change, negative = cytotoxicity [13] -5.58% [at 19 µM] | activity change [15] -5.82% [at 18.9 µM, stronger effect = higher value]

COC(=O)N[C@H](C(=O)N[C@@H](Cc1ccccc1)[C@@H](O)CN(Cc1ccc(-c2ccccn2)cc1)NC(=O)[C@@H](NC(=O)OC)C(C)(C)C)C(C)(C)C
inactive: Potency [1] | Potency [3] | outcome [4] | Potency [5] | Potency [6] | Potency [7] | Potency [18] | outcome [10] | Potency [11] | Potency [12] | outcome [13]

From PubChem BioAssay (Tox21)
